Laboratory results as given in the supplement of paper PMC11741263, “Chemoproteomic Profiling of C. albicans for Characterization of Anti-fungal Kinase Inhibitors” (bioRxiv, 2025).

Compound: Cc1[nH]nc2ccc(-c3cc(OC[C@@H](N)Cc4ccccc4)cnc3-c3ccoc3)cc12
Assay: MIB bead binding, log2 fold change vs DMSO (log2 ratio); higher = less competition (weaker engagement)

Sequence of UniProt Q9HGY5 (Q9HGY5 whole entry): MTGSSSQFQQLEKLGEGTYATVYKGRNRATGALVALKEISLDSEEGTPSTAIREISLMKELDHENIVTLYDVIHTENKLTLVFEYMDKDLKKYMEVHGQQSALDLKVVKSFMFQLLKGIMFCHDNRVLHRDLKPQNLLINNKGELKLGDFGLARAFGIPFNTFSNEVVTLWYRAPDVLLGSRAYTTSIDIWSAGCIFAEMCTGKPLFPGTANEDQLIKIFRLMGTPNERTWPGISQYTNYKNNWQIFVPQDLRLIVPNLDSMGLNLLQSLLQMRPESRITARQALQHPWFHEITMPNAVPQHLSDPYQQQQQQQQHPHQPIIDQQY
Sequence of UniProt Q5AP53 (Q5AP53 whole entry): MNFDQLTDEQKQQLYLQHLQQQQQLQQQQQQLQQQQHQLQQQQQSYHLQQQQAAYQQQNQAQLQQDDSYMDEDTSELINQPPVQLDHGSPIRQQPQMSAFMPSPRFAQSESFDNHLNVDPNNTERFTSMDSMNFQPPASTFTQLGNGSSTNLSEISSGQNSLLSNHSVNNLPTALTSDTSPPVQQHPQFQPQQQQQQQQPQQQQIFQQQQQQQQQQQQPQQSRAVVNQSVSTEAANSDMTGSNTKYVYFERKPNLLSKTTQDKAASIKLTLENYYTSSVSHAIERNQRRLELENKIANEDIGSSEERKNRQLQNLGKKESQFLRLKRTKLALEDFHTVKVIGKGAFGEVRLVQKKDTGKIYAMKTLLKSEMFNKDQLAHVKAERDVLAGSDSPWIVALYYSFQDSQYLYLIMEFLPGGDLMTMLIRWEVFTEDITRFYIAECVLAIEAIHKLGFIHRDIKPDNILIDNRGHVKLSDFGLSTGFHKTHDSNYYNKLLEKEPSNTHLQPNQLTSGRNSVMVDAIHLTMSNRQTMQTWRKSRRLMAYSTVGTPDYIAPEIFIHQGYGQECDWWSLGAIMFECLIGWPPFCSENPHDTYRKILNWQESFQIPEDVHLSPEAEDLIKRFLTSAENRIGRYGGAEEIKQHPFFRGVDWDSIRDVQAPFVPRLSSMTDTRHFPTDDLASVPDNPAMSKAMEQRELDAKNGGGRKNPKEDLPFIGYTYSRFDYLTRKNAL
Sequence of UniProt Q9BVS4 (Q9BVS4 whole entry, looked up): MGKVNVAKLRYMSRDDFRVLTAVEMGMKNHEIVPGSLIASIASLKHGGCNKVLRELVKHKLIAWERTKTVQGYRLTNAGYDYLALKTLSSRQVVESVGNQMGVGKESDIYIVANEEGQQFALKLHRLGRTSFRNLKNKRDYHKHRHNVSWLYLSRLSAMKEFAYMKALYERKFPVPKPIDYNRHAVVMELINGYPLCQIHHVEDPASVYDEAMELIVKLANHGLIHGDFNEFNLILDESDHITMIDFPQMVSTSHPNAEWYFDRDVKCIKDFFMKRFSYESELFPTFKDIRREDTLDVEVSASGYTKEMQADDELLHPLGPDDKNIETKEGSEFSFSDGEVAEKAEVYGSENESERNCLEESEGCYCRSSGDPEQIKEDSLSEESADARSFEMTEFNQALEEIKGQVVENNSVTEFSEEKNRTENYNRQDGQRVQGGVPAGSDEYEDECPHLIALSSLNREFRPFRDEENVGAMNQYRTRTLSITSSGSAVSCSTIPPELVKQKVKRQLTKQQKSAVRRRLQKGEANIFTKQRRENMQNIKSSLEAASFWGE
Sequence of UniProt Q5AHG6 (Q5AHG6 whole entry): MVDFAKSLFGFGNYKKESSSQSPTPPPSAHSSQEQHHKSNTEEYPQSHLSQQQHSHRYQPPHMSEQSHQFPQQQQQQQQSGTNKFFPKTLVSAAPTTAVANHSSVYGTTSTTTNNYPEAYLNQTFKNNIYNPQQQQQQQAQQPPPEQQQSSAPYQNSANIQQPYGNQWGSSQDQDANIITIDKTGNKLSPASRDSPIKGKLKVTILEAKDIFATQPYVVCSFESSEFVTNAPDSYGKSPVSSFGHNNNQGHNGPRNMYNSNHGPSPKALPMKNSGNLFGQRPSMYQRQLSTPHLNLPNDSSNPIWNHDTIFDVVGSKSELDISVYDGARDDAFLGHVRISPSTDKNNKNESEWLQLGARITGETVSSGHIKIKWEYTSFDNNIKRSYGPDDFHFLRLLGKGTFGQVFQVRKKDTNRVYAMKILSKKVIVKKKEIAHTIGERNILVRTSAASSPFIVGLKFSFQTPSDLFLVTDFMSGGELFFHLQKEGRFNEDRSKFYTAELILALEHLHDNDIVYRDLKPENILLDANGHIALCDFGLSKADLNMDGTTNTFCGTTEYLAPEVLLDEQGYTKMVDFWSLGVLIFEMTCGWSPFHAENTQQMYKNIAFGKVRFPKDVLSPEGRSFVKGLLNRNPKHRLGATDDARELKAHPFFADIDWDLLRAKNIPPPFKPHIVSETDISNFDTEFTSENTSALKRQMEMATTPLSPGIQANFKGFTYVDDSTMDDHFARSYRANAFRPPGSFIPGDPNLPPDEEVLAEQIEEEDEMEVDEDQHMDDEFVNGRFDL
Sequence of UniProt Q5A599 (Q5A599 whole entry): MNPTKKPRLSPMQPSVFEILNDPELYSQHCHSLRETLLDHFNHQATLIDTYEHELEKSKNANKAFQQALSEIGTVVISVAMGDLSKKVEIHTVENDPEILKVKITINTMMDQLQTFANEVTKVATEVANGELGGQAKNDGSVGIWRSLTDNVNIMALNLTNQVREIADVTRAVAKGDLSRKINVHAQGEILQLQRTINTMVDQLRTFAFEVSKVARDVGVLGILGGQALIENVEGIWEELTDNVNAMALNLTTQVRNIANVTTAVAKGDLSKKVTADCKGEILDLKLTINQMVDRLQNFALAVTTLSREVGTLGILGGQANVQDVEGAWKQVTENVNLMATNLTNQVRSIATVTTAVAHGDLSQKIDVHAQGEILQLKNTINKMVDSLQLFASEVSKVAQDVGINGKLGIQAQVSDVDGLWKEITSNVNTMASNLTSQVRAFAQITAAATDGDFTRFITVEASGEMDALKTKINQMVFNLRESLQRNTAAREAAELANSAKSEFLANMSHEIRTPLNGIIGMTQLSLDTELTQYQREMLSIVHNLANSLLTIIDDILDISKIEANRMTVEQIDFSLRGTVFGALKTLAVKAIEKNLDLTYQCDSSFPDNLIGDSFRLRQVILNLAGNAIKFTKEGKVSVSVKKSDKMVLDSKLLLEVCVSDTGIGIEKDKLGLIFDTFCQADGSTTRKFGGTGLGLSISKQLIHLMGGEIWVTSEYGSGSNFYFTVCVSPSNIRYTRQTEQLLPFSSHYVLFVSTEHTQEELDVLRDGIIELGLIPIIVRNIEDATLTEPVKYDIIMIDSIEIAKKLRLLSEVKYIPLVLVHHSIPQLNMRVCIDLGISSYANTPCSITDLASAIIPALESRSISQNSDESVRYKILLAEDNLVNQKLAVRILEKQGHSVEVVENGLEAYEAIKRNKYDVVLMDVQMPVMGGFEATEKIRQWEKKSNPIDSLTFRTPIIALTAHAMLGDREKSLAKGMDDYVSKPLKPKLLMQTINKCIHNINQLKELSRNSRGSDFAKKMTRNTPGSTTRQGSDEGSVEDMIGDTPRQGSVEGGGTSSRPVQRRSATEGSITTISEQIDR
Sequence of UniProt O00311 (O00311 whole entry, looked up): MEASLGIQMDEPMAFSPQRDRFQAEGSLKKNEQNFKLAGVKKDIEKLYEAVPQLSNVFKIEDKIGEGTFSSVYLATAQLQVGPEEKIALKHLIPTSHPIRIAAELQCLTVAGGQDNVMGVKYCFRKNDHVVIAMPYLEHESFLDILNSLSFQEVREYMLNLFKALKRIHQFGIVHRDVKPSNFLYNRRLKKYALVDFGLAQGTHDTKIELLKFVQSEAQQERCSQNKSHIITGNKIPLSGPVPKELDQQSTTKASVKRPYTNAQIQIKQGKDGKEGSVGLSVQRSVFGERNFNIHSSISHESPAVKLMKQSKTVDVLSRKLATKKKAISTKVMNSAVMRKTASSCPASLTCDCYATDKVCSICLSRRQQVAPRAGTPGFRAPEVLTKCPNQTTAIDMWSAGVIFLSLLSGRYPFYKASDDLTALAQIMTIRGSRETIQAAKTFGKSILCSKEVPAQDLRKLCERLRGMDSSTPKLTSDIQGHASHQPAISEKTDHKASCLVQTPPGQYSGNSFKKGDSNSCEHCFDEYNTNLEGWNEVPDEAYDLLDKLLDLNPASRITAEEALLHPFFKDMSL

Row | Target | MIB bead binding (log2) (0.1 µM) | MIB bead binding (log2) (1 µM) | MIB bead binding (log2) (10 µM)
1 | orf19.4144 | -0.0982 | -0.112 | -2.63
2 | CMK2 | 0.0395 | 0.585 | 
3 | CTK1 | -0.0626 | -0.159 | 
4 | YAK1 | -0.229 | -0.0276 | -2.8
5 | FPK1 | 0.0443 | -0.0445 | -0.41
6 | SHA3 | -0.155 | -0.569 | -1.8
7 | HST7 | 0.106 | -0.0777 | -1.68
8 | PHO85 (UniProt Q9HGY5) | 0.238 | 0.232 | -0.87
9 | IKS1 | -0.323 | -0.0927 | 
10 | RIO2 (UniProt Q9BVS4) | -0.284 | -0.263 | -1.23
11 | ENV7 | -0.351 | 0.16 | -1.89
12 | SCH9 (UniProt Q5AHG6) | -0.2 | -0.178 | -1.05
13 | CBK1 (UniProt Q5AP53) | 0.0978 | -0.0808 | -0.759
14 | SSK2 | -0.564 | -0.847 | -2.24
15 | KIN2 | -0.0805 | -0.118 | -0.154
16 | orf19.4518 | -0.0101 | -0.0109 | -0.0364
17 | HRR25 | -0.165 | -0.114 | -1.89
18 | NIK1 (UniProt Q5A599) | -0.731 | 0.254 | 
19 | CEK1 | -0.256 | -0.317 | -1.74
20 | YCK2 | -0.488 | -1.75 | -3.65
21 | CKA1 | -0.241 | 0.0806 | -2.47
22 | orf19.3456 | -0.328 | -0.791 | 
23 | HRK1 | -0.0934 | 0.0301 | -0.517
24 | CDC7 (UniProt O00311) | -0.0168 | -0.237 | 
25 | KIN3 | 0.0483 | 0.0107 | -0.586
26 | PBS2 | -0.000679 | -0.0528 | -0.766
27 | CAALFM_C106360WA | -0.234 | -0.165 | 
28 | CMK1 | 0.142 | 0.154 | -0.566
29 | SAK1 | 0.0968 | -0.223 | -0.482
30 | PKH3 | -0.246 | -0.128 | -0.466
